# Reference: paper PMC7862700, “An all-to-all approach to the identification of sequence-specific readers for epigenetic DNA modifications on cytosine”
# Assays:
# Test in all cases: DAPPL (digital affinity profiling via proximity ligation, sequencing); 10 mM Tris-HCl pH 7.5, 50 mM NaCl, 1 mM DTT, 4% glycerol, room temperature, 30 min; GST-TFs on glutathione beads, 16-mer random dsDNA library, 0.1% formaldehyde crosslink after washing; high values mean tight binding
# Details in all cases: protein: recombinant; tags: N-terminal GST; dsDNA, one strand shown
# ERF = target: T1, ERF (Homo sapiens, UniProt P50548 1-548)
# T1 sequence: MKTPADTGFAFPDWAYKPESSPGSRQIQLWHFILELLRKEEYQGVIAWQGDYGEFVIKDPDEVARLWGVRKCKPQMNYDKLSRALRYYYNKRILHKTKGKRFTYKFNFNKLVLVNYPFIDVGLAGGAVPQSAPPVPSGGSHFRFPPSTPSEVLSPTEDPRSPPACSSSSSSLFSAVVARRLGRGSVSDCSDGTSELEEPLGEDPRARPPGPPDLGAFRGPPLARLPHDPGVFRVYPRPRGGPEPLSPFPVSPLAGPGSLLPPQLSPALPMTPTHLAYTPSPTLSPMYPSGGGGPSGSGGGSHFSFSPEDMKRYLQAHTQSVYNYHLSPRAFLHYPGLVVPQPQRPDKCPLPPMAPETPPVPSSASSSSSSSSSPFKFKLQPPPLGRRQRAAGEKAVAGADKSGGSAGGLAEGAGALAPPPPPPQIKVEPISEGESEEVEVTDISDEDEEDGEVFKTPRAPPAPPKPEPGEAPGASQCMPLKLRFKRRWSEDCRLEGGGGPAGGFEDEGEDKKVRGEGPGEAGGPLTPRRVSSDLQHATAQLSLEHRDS
# Summary of the method: (§1)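 After expression in yeast as GST fusions, human transcription factors were bound to glutathione beads, DNA-barcoded and mixed with a tag-only sample. The pools were incubated with 200 nmole of a 16-mer random double-stranded DNA library in Tris/NaCl/DTT/glycerol buffer (30 min, room temperature), washed and crosslinked with 0.1% formaldehyde. Proximity ligation with BsaI/T4 ligase ran for 1 h at 37 °C, before PCR amplification and sequencing on an Illumina NextSeq500. Binding signal is a hexamer's read frequency for a factor divided by its frequency for the tag-only sample.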
# ETV3L = target: T2, ETV3L (Homo sapiens, UniProt Q6ZN32 1-361)
# T2 sequence: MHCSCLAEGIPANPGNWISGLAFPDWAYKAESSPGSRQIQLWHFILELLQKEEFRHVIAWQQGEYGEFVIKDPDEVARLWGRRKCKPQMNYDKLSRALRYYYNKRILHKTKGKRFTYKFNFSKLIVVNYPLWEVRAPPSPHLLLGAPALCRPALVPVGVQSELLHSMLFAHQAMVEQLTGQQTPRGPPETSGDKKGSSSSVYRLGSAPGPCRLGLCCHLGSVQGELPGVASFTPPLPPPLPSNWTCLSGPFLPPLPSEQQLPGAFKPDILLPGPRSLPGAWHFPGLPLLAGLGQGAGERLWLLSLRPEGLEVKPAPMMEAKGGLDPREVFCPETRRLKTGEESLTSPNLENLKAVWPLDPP
# Summary of the method: as §1
# ETS2 = target: T3, ETS2 (Homo sapiens, UniProt P15036 1-469)
# T3 sequence: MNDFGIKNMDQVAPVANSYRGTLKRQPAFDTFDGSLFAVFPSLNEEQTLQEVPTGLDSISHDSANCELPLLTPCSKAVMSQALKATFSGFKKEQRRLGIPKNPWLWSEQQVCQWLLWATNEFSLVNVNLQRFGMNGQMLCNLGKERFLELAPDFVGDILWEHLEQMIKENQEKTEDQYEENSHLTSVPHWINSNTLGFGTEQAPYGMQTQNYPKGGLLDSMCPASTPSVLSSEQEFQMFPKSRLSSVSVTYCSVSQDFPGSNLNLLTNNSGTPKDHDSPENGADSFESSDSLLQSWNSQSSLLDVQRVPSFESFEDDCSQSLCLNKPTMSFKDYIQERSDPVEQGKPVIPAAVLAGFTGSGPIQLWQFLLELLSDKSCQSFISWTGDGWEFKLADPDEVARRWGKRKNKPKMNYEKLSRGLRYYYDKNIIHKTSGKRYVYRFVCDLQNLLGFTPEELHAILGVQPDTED
# Summary of the method: as §1
# SPDEF = target: T4, SPDEF (Homo sapiens, UniProt O95238 1-335)
# T4 sequence: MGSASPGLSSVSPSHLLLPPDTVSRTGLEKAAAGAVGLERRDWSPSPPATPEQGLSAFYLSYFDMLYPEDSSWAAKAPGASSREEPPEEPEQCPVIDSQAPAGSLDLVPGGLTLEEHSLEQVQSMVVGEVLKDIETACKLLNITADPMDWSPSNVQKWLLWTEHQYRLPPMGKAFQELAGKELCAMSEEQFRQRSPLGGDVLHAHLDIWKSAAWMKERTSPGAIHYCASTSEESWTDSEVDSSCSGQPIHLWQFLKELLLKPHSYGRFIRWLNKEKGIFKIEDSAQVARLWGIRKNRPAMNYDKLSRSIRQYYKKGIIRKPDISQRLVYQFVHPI
# Summary of the method: as §1
# ETV7 = target: T5, ETV7 (Homo sapiens, UniProt Q9Y603 1-341)
# T5 sequence: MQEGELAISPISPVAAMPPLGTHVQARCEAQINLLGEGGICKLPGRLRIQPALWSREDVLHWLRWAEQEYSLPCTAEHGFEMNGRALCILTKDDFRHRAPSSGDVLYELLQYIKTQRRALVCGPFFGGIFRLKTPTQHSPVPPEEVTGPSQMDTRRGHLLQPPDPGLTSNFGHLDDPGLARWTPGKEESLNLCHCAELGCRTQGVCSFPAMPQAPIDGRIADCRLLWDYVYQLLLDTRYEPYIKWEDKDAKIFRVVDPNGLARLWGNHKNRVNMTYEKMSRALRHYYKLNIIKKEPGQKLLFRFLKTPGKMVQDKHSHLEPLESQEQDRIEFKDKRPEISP
# Summary of the method: as §1
# ELF5 = target: T6, ELF5 (Homo sapiens, UniProt Q9UKW6-2 1-255)
# T6 sequence: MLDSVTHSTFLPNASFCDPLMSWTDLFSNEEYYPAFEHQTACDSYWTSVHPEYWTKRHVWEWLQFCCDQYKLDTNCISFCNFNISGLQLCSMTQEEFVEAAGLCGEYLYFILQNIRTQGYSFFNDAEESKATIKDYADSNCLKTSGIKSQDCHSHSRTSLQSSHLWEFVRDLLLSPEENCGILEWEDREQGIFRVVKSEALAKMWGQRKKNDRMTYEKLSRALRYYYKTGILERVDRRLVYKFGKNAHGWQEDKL
# Summary of the method: as §1
# ETV3 = target: T7, ETV3 (Homo sapiens, UniProt P41162-2 1-143)
# T7 sequence: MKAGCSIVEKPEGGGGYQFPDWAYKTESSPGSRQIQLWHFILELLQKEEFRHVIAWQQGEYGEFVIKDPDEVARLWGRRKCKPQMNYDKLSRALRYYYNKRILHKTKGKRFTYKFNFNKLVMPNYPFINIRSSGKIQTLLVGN
# Summary of the method: as §1
# ETV6 = ETV6 (Homo sapiens, UniProt P41212 1-452)
# Sequence of ETV6 (P41212 whole entry): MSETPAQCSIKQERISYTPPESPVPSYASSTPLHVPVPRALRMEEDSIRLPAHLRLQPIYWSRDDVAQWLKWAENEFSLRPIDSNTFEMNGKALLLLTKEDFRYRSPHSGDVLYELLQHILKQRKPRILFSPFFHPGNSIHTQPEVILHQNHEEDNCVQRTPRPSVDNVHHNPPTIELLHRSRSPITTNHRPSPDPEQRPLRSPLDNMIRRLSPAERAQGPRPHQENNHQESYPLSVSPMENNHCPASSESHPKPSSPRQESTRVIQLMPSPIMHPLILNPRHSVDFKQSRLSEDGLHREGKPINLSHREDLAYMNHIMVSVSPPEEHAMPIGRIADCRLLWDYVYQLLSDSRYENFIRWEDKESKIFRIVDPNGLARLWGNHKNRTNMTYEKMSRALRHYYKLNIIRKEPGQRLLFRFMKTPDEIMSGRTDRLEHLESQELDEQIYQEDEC
# Summary of the method: as §1
Sequence,binding signal (ERF),binding signal (ETV3L),binding signal (ETS2),binding signal (SPDEF),binding signal (ETV7),binding signal (ELF5),binding signal (ETV3),binding signal (ETV6)
ACTTTG,"1.25 fold enrichment (6-mer frequency, TF over GST control)","1.2 fold enrichment (6-mer frequency, TF over GST control)","1.18 fold enrichment (6-mer frequency, TF over GST control)","1.14 fold enrichment (6-mer frequency, TF over GST control)","1.11 fold enrichment (6-mer frequency, TF over GST control)","1.25 fold enrichment (6-mer frequency, TF over GST control)","1.42 fold enrichment (6-mer frequency, TF over GST control)","1.18 fold enrichment (6-mer frequency, TF over GST control)"
CTGCCT,"1.23 fold enrichment (6-mer frequency, TF over GST control)","1.26 fold enrichment (6-mer frequency, TF over GST control)","1.16 fold enrichment (6-mer frequency, TF over GST control)","1.31 fold enrichment (6-mer frequency, TF over GST control)","1.36 fold enrichment (6-mer frequency, TF over GST control)","1.29 fold enrichment (6-mer frequency, TF over GST control)","1.23 fold enrichment (6-mer frequency, TF over GST control)","1.31 fold enrichment (6-mer frequency, TF over GST control)"
ACAAAT,"1.3 fold enrichment (6-mer frequency, TF over GST control)","1.15 fold enrichment (6-mer frequency, TF over GST control)","1.16 fold enrichment (6-mer frequency, TF over GST control)","1.1 fold enrichment (6-mer frequency, TF over GST control)","1.14 fold enrichment (6-mer frequency, TF over GST control)","1.13 fold enrichment (6-mer frequency, TF over GST control)","1.1 fold enrichment (6-mer frequency, TF over GST control)","1.17 fold enrichment (6-mer frequency, TF over GST control)"
AAAACC,"1.22 fold enrichment (6-mer frequency, TF over GST control)","1.18 fold enrichment (6-mer frequency, TF over GST control)","1.11 fold enrichment (6-mer frequency, TF over GST control)","1.18 fold enrichment (6-mer frequency, TF over GST control)","1.25 fold enrichment (6-mer frequency, TF over GST control)","1.19 fold enrichment (6-mer frequency, TF over GST control)","1.08 fold enrichment (6-mer frequency, TF over GST control)","1.19 fold enrichment (6-mer frequency, TF over GST control)"
TCTTAC,"1.29 fold enrichment (6-mer frequency, TF over GST control)","1.3 fold enrichment (6-mer frequency, TF over GST control)","1.21 fold enrichment (6-mer frequency, TF over GST control)","1.36 fold enrichment (6-mer frequency, TF over GST control)","1.31 fold enrichment (6-mer frequency, TF over GST control)","1.24 fold enrichment (6-mer frequency, TF over GST control)","1.27 fold enrichment (6-mer frequency, TF over GST control)","1.33 fold enrichment (6-mer frequency, TF over GST control)"
TCGATT,"1.01 fold enrichment (6-mer frequency, TF over GST control)","1.06 fold enrichment (6-mer frequency, TF over GST control)","1.16 fold enrichment (6-mer frequency, TF over GST control)","1.05 fold enrichment (6-mer frequency, TF over GST control)","1.04 fold enrichment (6-mer frequency, TF over GST control)","1.03 fold enrichment (6-mer frequency, TF over GST control)","1.01 fold enrichment (6-mer frequency, TF over GST control)","1.04 fold enrichment (6-mer frequency, TF over GST control)"
TTTATC,"1.19 fold enrichment (6-mer frequency, TF over GST control)","1.35 fold enrichment (6-mer frequency, TF over GST control)","1.26 fold enrichment (6-mer frequency, TF over GST control)","1.25 fold enrichment (6-mer frequency, TF over GST control)","1.22 fold enrichment (6-mer frequency, TF over GST control)","1.26 fold enrichment (6-mer frequency, TF over GST control)","1.29 fold enrichment (6-mer frequency, TF over GST control)","1.24 fold enrichment (6-mer frequency, TF over GST control)"
TTGTGT,"1.4 fold enrichment (6-mer frequency, TF over GST control)","1.15 fold enrichment (6-mer frequency, TF over GST control)","1.16 fold enrichment (6-mer frequency, TF over GST control)","1.26 fold enrichment (6-mer frequency, TF over GST control)","1.34 fold enrichment (6-mer frequency, TF over GST control)","1.16 fold enrichment (6-mer frequency, TF over GST control)","1.27 fold enrichment (6-mer frequency, TF over GST control)","1.19 fold enrichment (6-mer frequency, TF over GST control)"
